Consider 8 compounds from PubChem BioAssay (Tox21).

Test [1] is described as follows: qHTS assay to test for compound auto fluorescence at 535 nm (green) in HEK293 cells (AID 720680). On the technique in general: Quantitative high-throughput screening tests each substance at several concentrations.
The nature of test [2]: qHTS assay to test for compound auto fluorescence at 460 nm (blue) in HEK293 cell free culture (AID 720681). An outline of the steps: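 Blue fluorescence (Ex 405/Em 460 nm, triamterene-equivalent) was read immediately after pin transfer of compound or DMSO into medium (DMEM, 10% FBS) without cells.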
Test [3] can be described thus: qHTS assay to test for compound auto fluorescence at 535 nm (green) in HEK293 cell free culture (AID 720682). The gist of the method:
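Compounds were pin-transferred into cell-free DMEM with 10% FBS, and green fluorescence was read at excitation 485 nm and emission 535 nm. Intensities were expressed as fluorescein-equivalent values.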

A short description of test [4]: qHTS assay to test for compound auto fluorescence at 590 nm (red) in HEK293 cell free culture (AID 720683). An outline of the steps:
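Red-channel autofluorescence of compounds in culture medium (DMEM, 10% FBS), no cells, measured at 540/590 nm. Rose Bengal sodium is the reference fluorophore for equivalence.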

Test [5] in a line: qHTS assay to test for compound auto fluorescence at 460 nm (blue) in HepG2 cell free culture (AID 720685). An outline of the steps:
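Cell-free plates of MEM plus 10% FBS received 23 nL compound or DMSO vehicle; blue-channel (405/460 nm) intensity scored against triamterene as reference fluorophore.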

Test [6] in a line: qHTS assay to test for compound auto fluorescence at 535 nm (green) in HepG2 cell free culture (AID 720686).
Test [7] is described as follows: qHTS assay to test for compound auto fluorescence at 460 nm (blue) in HepG2 cells (AID 720687). The gist of the method: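 Blue-channel autofluorescence (Ex/Em 405/460 nm, triamterene-equivalent) was measured after 1 hr compound exposure at 37 C, 5% CO2. Cells were HepG2, plated overnight at 37 C in MEM plus 10% FBS.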
For test [8], the target named is Glucocorticoid receptor (Homo sapiens) (UniProt P04150). The test can be described thus: qHTS assay to identify small molecule agonists of the glucocorticoid receptor (GR) signaling pathway (AID 720691; active = well fitted activation curve with a large enough effect in the signal ratio in the repeat runs, not every such curve was filed as active; the % refers to the signal ratio; note: potency is the fitted concentration of half-maximal effect). The gist of the method: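 Steps: seed GR-bla HeLa cells, incubate 4 h at 37 C/5% CO2; pin-transfer DMSO-dissolved compounds; incubate 18 h at 37 C; add LiveBLAzer B/G FRET substrate; after 2 h at room temperature, measure fluorescence.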

Test [9] shares this target. Description: qHTS assay to identify small molecule antagonists of the glucocorticoid receptor (GR) signaling pathway (AID 720692; active = well fitted inhibition curve with a large enough effect in the signal ratio in the repeat runs, not every such curve was filed as active; the % refers to the signal ratio). An outline of the steps:
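Antagonism was scored as loss of dexamethasone-driven (5 nM final) reporter signal in HeLa cells bearing a glucocorticoid response element–beta-lactamase construct, after 18 h compound exposure at 37 C and 2 h FRET substrate loading.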

The nature of test [10]: qHTS assay to identify small molecule antagonists of the glucocorticoid receptor (GR) signaling pathway - cell viability counter screen (AID 720693). Note: nearly all actives have a fitted effect of over 55% in size.
The nature of test [11]: qHTS assay for identifying genotoxic compounds that show differential cytotoxicity against isogenic chicken DT40 cell lines with known DNA damage response pathways - wild type cell line (AID 743012). Note: nearly all actives have a fitted effect of over 60% in size. An outline of the steps: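 Cytotoxicity in repair-proficient parental chicken DT40 cells serves as the comparator for Rad54/Ku70- and Rev3-deficient lines. Cells were exposed to compounds for 40 h at 37 C/5% CO2, and ATP-based luminescence (CellTiter-Glo) measured viability.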

The nature of test [12]: qHTS assay for identifying genotoxic compounds that show differential cytotoxicity against isogenic chicken DT40 cell lines with known DNA damage response pathways - Rev3 mutant cell line (AID 743014). Note: nearly all actives have a fitted effect of over 55% in size.
The nature of test [13]: qHTS assay for identifying genotoxic compounds that show differential cytotoxicity against isogenic chicken DT40 cell lines with known DNA damage response pathways - Rad54/Ku70 mutant cell line (AID 743015). Note: nearly all actives have a fitted effect of over 60% in size.
Test [14] is described as follows: qHTS assay to identify small molecule antagonists of the androgen receptor (AR) signaling pathway - cell viability counter screen (AID 743033; note: nearly all actives have a fitted effect of over 45% in size).
The nature of test [15]: qHTS assay to identify small molecule antagonists of the androgen receptor (AR) signaling pathway using the MDA cell line - cell viability counter screen (AID 743041; note: nearly all actives have a fitted effect of over 45% in size). An outline of the steps: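 Using the breast carcinoma line MDA-kb2 AR-luc, test chemicals were co-incubated with R1881 for 16 h; CellTiter-Fluor reagent, added at 15.5 h, provided a fluorescence measure of live cells.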

The nature of test [16]: qHTS assay to test for compound auto fluorescence at 590 nm (red) in HepG2 cell free culture (AID 720684). An outline of the steps: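 No cells present: MEM + 10% FBS only. Compound pinned in, red label read (540/590 nm). Activity = fluorescence equivalent to Rose Bengal sodium.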
For test [17], the target named is Androgen receptor (Homo sapiens) (UniProt P10275). The test can be described thus: qHTS assay to identify small molecule antagonists of the androgen receptor (AR) signaling pathway (AID 743035; active = well fitted inhibition curve with a large enough effect in the signal ratio in the repeat runs, not every such curve was filed as active; the % refers to the signal ratio). The gist of the method: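 Steps: seed AR-UAS-bla GripTite HEK293 cells, incubate 4 h at 37C; pin in test compound, then add agonist R1881; incubate 16 h at 37C; add LiveBLAzer B/G FRET substrate, 2 h at room temperature; read fluorescence.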

For test [18] the target is unchanged. Description: qHTS assay to identify small molecule agonists of the androgen receptor (AR) signaling pathway using the MDA cell line (AID 743040; note: nearly all actives have a fitted effect of over 20% in size). The gist of the method:
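Stable MMTV-luciferase reporter in MDA-kb2 cells; note the promoter carries GR as well as AR response elements. 16 h compound treatment, 37C, 0% CO2; ONE-Glo luminescence endpoint.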

Test [19] shares this target. The test can be described thus: qHTS assay to identify small molecule antagonists of the androgen receptor (AR) signaling pathway using the MDA cell line (AID 743042; note: nearly all actives have a fitted effect of over 55% in size). The gist of the method: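 Antagonist mode: compounds plus R1881 agonist added to MDA-kb2 AR-luc cells, incubated 16 h at 37C. Luciferase reporter luminescence quantified, with multiplexed CellTiter-Fluor readout for cell viability.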

Test [20] shares this target. Description: qHTS assay to identify small molecule agonists of the androgen receptor (AR) signaling pathway (AID 743036; active = well fitted activation curve with a large enough effect in the signal ratio in the repeat runs, with a control signal flat, not every such curve was filed as active; the % refers to the signal ratio). The gist of the method: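 Activation was read as beta-lactamase FRET signal from LiveBLAzer B/G substrate, added for 2 h at room temperature. Before that, GeneBLAzer AR-UAS-bla GripTite (HEK293) cells had 16 h compound exposure at 37C.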

Structures are written as SMILES. A number with no mark means an inactive call. Records with an inconclusive call do not appear. Active and inactive are the calls of the source. Unless noted, calls come from the whole dose curve; as a rule, active = well fitted curve in the direction sought with a large enough effect in the repeat runs; inconclusive = weak or mixed curves; inactive = no such curve, though single readings can be large; an effect the other way counts as inactive or inconclusive.
% is set by controls: 0 for no effect and ±100 for the full control effect.

Sequence of Glucocorticoid receptor (Homo sapiens) (P04150 whole entry, looked up): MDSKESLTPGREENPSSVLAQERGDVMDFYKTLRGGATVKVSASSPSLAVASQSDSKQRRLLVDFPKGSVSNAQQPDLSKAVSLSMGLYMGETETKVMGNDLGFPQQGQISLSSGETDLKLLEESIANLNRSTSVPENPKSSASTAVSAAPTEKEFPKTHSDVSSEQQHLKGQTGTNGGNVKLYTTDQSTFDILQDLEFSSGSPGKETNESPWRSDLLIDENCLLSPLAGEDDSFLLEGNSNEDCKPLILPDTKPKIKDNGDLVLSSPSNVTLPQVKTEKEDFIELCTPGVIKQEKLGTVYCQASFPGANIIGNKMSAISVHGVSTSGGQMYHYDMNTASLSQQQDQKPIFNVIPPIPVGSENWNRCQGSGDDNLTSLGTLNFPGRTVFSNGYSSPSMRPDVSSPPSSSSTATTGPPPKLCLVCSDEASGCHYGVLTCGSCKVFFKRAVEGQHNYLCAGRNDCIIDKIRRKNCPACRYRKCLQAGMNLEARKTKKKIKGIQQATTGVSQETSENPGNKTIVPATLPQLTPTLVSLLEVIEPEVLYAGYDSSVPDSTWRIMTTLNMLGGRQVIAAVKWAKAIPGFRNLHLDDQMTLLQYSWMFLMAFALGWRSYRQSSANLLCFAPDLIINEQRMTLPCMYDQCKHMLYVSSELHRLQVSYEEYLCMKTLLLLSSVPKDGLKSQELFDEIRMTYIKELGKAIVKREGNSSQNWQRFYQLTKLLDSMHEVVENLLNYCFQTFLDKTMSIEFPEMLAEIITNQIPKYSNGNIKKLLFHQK
Sequence of Androgen receptor (Homo sapiens) (P10275 whole entry, looked up): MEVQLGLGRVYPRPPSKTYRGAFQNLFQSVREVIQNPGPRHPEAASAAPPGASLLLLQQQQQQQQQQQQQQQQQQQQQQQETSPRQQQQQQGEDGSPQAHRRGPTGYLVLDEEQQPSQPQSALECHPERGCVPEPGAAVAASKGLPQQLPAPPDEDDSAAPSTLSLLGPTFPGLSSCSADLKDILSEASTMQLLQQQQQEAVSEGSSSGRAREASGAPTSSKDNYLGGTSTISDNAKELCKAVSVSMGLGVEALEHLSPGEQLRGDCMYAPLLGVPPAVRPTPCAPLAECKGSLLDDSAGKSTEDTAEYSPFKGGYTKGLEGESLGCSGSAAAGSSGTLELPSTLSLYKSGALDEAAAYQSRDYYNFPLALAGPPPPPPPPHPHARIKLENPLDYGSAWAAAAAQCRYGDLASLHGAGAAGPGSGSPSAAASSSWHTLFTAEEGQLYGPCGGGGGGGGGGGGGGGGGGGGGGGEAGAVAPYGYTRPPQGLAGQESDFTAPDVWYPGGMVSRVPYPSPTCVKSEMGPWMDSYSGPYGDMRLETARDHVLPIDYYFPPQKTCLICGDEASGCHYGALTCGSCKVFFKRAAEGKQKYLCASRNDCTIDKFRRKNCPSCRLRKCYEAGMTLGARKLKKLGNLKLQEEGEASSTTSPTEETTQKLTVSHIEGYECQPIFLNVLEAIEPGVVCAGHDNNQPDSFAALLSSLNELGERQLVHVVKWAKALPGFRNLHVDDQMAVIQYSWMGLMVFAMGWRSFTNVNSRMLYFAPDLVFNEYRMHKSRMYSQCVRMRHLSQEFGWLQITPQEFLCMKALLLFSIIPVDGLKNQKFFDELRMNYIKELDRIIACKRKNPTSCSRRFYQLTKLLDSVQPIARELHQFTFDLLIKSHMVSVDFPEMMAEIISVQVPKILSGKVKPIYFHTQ

For the compound `CC1(C)S[C@@H]2[C@H](N=CN3CCCCCC3)C(=O)N2[C@H]1C(=O)O`, the call in test [1], in test [2], in [3], in [4], in [5] and in test [6] was inactive. Besides, the call in [7], in test [9] and in test [10] was inactive. In test [8], the Potency is 21.3 µM (active). Further, the Potency entry in test [11], in test [12], in [13], in [14] and in test [15] was “inactive” throughout.
For `O=C1c2ccccc2C(=O)C1c1ccccc1`, the fluorescence, % of fluorescein in test [1] is -0.0324% [at 18.6 µM]. Further, the fluorescence, % of fluorescent control in test [2] is -0.0862% [at 18.6 µM]; in [4], 0.0114% [at 18.6 µM]; in test [5], -0.0248% [at 18.6 µM]; in [7] it was -0.0075% [at 18.6 µM]. Further, in [3], the activity change is -0.148% [at 18.6 µM]. In addition, in [16], the fluorescence, % of Rose Bengal was -0.261% [at 18.6 µM]. The Potency entry in test [8], in test [11], in test [12], in [13], in test [14] and in [15] was “inactive” throughout. In addition, in test [10], the call was inactive.
For the compound `Cc1cccc2nccnc12`, the compound was classed as inactive in [1], in [2], in [3], in test [4], in test [16] and in test [5]. Further, the call in [7] was inactive. Further, the Potency result in [8], in [12], in test [13], in test [14] and in test [15] was “inactive” each time.
Regarding `CC1(CO)CN(c2ccccc2)NC1=O` (centres undefined), the compound was called inactive in test [1], in test [2], in test [3], in test [4], in [16] and in test [5]. The compound was classed as inactive in [7], in test [10] and in [18]. The Potency entry in test [11], in test [12], in [14], in test [17] and in test [19] was “inactive” throughout.
Take `OCCC(F)(F)C(F)(F)C(F)(F)C(F)(F)C(F)(F)C(F)(F)C(F)(F)C(F)(F)F`: the call in test [1], in [2], in [3], in test [4], in test [16] and in test [5] was inactive. Moreover, the result in [7], in test [10], in test [20] and in test [18] was inactive. Also, the Potency entry in test [11], in [12], in test [14], in test [15] and in test [19] was “inactive” throughout.
On to `CCc1ccc(C=O)cc1`, for which the call in test [1], in [2], in test [3], in [4], in [16] and in [5] was inactive. The result in test [7] and in [9] was inactive. The Potency entry in test [8], in [11], in [12], in [13] and in test [14] was “inactive” each time.
For the compound `CO[C@@H]1[C@@H](OC(N)=O)[C@@H](O)[C@H](Oc2ccc3c(O)c(NC(=O)c4ccc(O)c(CC=C(C)C)c4)c(=O)oc3c2C)OC1(C)C`, in [1], the fluorescence, % of fluorescein is -0.0123% [at 18.6 µM]. Moreover, the fluorescence, % of fluorescent control in [2] is 0.0286% [at 18.6 µM]; in [4], 0.0652% [at 18.6 µM]; in [5], 0.0828% [at 18.6 µM]; in test [7], 0.0292% [at 18.6 µM]. Moreover, the activity change in [3] was -0.156% [at 18.6 µM]. Moreover, the fluorescence, % of Rose Bengal in [16] is 0.235% [at 18.6 µM]. Further, the Potency entry in test [8], in test [11], in test [12], in [13], in test [14] and in test [15] was “inactive” each time. The compound was called inactive in [9].
For the compound `CCCCCCCCC(=O)Cl`, the outcome in test [1], in test [2], in test [3], in test [4], in [16] and in test [5] was inactive. The outcome in test [7] and in test [10] was inactive. In addition, the Potency entry in [12], in test [13], in test [14] and in test [15] was “inactive” throughout.
